The structures appear in SMILES notation. This is part of a sample that, as a whole, favours compounds with a hit. Of some 79,000 tested, about 15% had one in any assay. Values without a mark were called inactive. Active and inactive are the calls of the source. No stated cut-off is given here; in the data, active means growth inhibition above about 70%; inactive means the rest.

Test [1] can be described thus: NCI Yeast Anticancer Drug Screen. Data for the rad50 strain (AID 155).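 Further: 0% = growth of vehicle-only cultures of the same strain.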 As to conditions: S. cerevisiae rad50 strain growth inhibition; at 50.0 µM; active compounds read high. Put shortly:
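A DNA repair-deficient yeast mutant serves as the test organism; compound-induced growth inhibition is calculated against vehicle-treated cells.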

Test [2] in a line: NCI Yeast Anticancer Drug Screen. Data for the mec2-1 strain (AID 157). Conditions: S. cerevisiae mec2-1 strain, at 50.0 µM, active compounds read high. Put shortly: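 mec2-1 yeast strain, carrying an alteration in DNA damage repair or cell cycle control, was exposed to compounds; growth inhibition was measured relative to vehicle-treated controls.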
A short description of test [3]: NCI Yeast Anticancer Drug Screen. Data for the sgs1 mgt1 strain (AID 161).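 Further: 0% = growth of cultures given vehicle only.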 Conditions: S. cerevisiae sgs1 mgt1 strain, at 50.0 µM, active compounds read high. Put shortly: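 Yeast cells carrying a defined DNA-repair defect were exposed to test compounds. Growth inhibition was measured relative to vehicle-treated controls.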
The nature of test [4]: NCI Yeast Anticancer Drug Screen. Data for the cln2 rad14 strain (AID 165).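 Further: 0% = growth equal to vehicle treated cultures.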 As to conditions: S. cerevisiae cln2 rad14 strain, at 50.0 µM, active compounds read high. In short, it runs like this: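 Yeast carrying cln2 and rad14 alterations (cell cycle control and DNA damage repair) were exposed to compounds. Growth inhibition was measured against vehicle-treated controls.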
A short description of test [5]: NCI Yeast Anticancer Drug Screen. Data for the bub3 strain (AID 167). As to conditions: S. cerevisiae bub3 mutant strain, at 50.0 µM, active compounds read high. In short, it runs like this:
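Inhibition values come from growth of compound-treated mutant yeast normalised to vehicle-treated controls.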

Test [6] in a line: NCI Yeast Anticancer Drug Screen. Data for the mlh1 rad18 strain (AID 175). As to conditions: S. cerevisiae mlh1 rad18 strain growth inhibition; at 50.0 µM; active compounds read high. Put shortly: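 Growth inhibition of the yeast strain was measured after compound exposure and expressed relative to vehicle-treated controls. The strain carries defined defects in DNA damage repair.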

As for `Cc1cccc(Cl)c1NC(=O)c1cccc([N+](=O)[O-])c1`, the growth inhibition was 0.15% in test [1]; 40.6% in test [2]; 22.9% in test [3]; -7.95% in test [4]; 32.4% in test [5]; 46.4% in test [6].

On to `O=c1[nH]c2cc([N+](=O)[O-])ccc2nc1/C=C(\O)c1cccc([N+](=O)[O-])c1`, for which the growth inhibition in test [1] was 12.3%; in test [2], -1.35%; in test [3], 5.25%; in test [4], -5.15%; in test [5], -3.1%; in test [6], 28.6%.

As to `CC(=O)/C(=C/N1C(=O)CC(=O)NC1=S)C(=O)Nc1ccccc1`, the growth inhibition is -24.8% in test [1]; -26.5% in test [2]; -39.9% in test [3]; 3.85% in test [4]; -17.5% in test [5]; -20.7% in test [6].

Turning to `COc1ccc(C[C@@H]2Cc3cc(OC)c(OC)cc3CN2C)cc1`, the growth inhibition is 27.4% in test [1]; 4.6% in test [2]; 19.6% in test [3]; 5.65% in test [4]; 10.9% in test [5]; 21.4% in test [6].

As for `N#CCCN(CCC#N)c1ccc(CC2C(=O)N(c3cccc(S(=O)(=O)O)c3)N=C2C(=O)O)cc1` (stereo not given), the growth inhibition in test [1] is -19.4%; in test [2], -26.8%; in test [3], -23.1%; in test [4] it was 6.65%; in test [5], -15.9%; in test [6], -32.1%.

For `Fc1c(F)c(F)c(SN=S=Nc2ccccc2)c(F)c1F`, the growth inhibition was 13.4% in test [1]; 12.1% in test [2]; 13.3% in test [3]; -1.35% in test [4]; 15.1% in test [5]; 26.9% in test [6].

Take `CC1(C)CCCC/C1=N\O`: the growth inhibition is 5.5% in test [1]; 24.2% in test [2]; 3.8% in test [3]; 24.4% in test [4]; 23.2% in test [5]; 3.3% in test [6].

As to `C=CCC(OC(C)=O)c1cccc(OC)c1OC` (stereo not given), the growth inhibition in test [1] is 3.7%; in test [2], 7.2%; in test [3], -9.45%; in test [4], -48.7%; in test [5] it was -3.25%; in test [6] it was -5.3%.

Regarding `Cc1ccccc1-[n+]1noc(N)n1`, the growth inhibition was 4.75% in test [1]; 0.45% in test [2]; -14.6% in test [3]; 3.85% in test [4]; -0.7% in test [5]; 12.6% in test [6].

Regarding `Cc1cc2cccc(C)c2[nH]1`, the growth inhibition in test [1] was -11.4%; in test [2] it was -4.75%; in test [3], 18.6%; in test [4], 0.5%; in test [5], 4.6%; in test [6], -9.2%.

Turning to `COc1cc2ccc3c4c(OC)cc5c(c4c[n+](C)c3c2cc1OC)OCO5`, the growth inhibition in test [1] is 88% (active); in test [2], 91.3% (active); in test [3] it was 88.3% (active); in test [4], 88.7% (active); in test [5], 90% (active); in test [6], 87.2% (active).

Consider `COc1c(C=O)c2c(c(OC)c1OC)-c1ccc(OC)c(=O)cc1[C@@H](NC(C)=O)CC2`, for which the growth inhibition in test [1] was 12.5%; in test [2] it was -9.6%; in test [3], -0.25%; in test [4], 7.15%; in test [5] it was 2.9%; in test [6], -0.95%.

`CCc1n[nH]c(=O)n1N1C(=O)C2CCCCC2C1=O` (stereo not given): the growth inhibition in test [1] is 16.1%; in test [2], -20.5%; in test [3], 35.1%; in test [4], 6.5%; in test [5], 3.2%; in test [6], -25.9%.

As for `CCC(CO)(CO)CBr`, the growth inhibition in test [1] was 3.75%; in test [2] it was -1.1%; in test [3] it was 0.6%; in test [4], -14.7%; in test [5], -4.9%; in test [6], 9.55%.

Regarding `CC(C)(CCc1nc2ccccc2[nH]1)C(=O)O`, the growth inhibition in test [1] was -18.1%; in test [2] it was -6.35%; in test [3] it was -1.35%; in test [4], -10%; in test [5], 1.05%; in test [6], -3.85%.

As for `CC(=O)N(C)c1ccc(NC(=O)Nc2c(C)cccc2C)cc1`, the growth inhibition in test [1] was 6.55%; in test [2], 10%; in test [3], 10.7%; in test [4] it was 4.85%; in test [5] it was 19.6%; in test [6], 15.6%.

`COc1ccc2ccccc2c1CN1CCOCCOCCN(Cc2c(OC)ccc3ccccc23)CCOCCOCC1`: the growth inhibition in test [1] is -18.1%; in test [2], -34.5%; in test [3] it was -23.4%; in test [4], -28.1%; in test [5] it was 5.75%; in test [6], -29.4%.

For `Cc1cccc(C2(C(=O)O)CCCC2)c1`, the growth inhibition in test [1] was 14.7%; in test [2], -5.2%; in test [3] it was 15.9%; in test [4] it was 39%; in test [5] it was 24.3%; in test [6], 35.4%.

As to `Cc1[nH]c(=O)nc(CC(O)(c2ccccc2)c2ccccc2)c1-c1ccccc1`, the growth inhibition is -31.6% in test [1]; -38.1% in test [2]; -22% in test [3]; 14.2% in test [4]; -6.05% in test [5]; -26.1% in test [6].

In the case of `CCC(=O)CC(C)=O.CCC(=O)CC(C)=O.[Cu]`, the growth inhibition in test [1] was -10.3%; in test [2], 19.4%; in test [3] it was 5.5%; in test [4] it was -31%; in test [5], -2.2%; in test [6], 14.2%.

These data come from PubChem BioAssay (NCI).
